# Assay outcomes: PubChem, Broad Institute
# MITF TRPM1 inh = inhibitors of MITF-driven TRPM1 promoter in melanoma cells; SK-MEL-5 TRPM1 promoter luciferase, 24 h; inhibition, % at 12.5 µM; 330,000 tested, 0.83% active; AID 488899;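 active = mean inhibition across replicates of 60% or more, whatever share of single replicates reaches that level; inconclusive = some that reach 60%, reason not given; inactive = mean inhibition across replicates below 60%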
# LGR2 inh = inhibitors of bursicon-induced Drosophila LGR2 receptor cAMP signaling | HEK293 LGR2, CRE-luciferase, bursicon-stimulated, 4 h | inhibition, % at 9.99 µM | 380,000 tested, 0.35% active;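 active = drop in luminescence signal, shown as inhibition above about 50% in the replicate tests, limit read from the data, passing the limit was not always enough; inconclusive = probably only some replicates passing the limit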;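 note: agonist challenge used bursicon conditioned medium at about half maximal strength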
# EWS-Fli inh = EWS/Fli transcriptional activity inhibition; 350,000 tested, 0.67% active; A673 NR0B1-luciferase reporter, viability-normalised; inhibition, % at 12.6 µM; AID 651661;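 active = mean inhibition of at least 50% after viability correction, with every replicate also passing that limit; inconclusive = mean reaches 50% but only one of two replicates passes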;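 note: firefly luciferase signal divided by Alamar Blue viability fluorescence both relative to DMSO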
# PAX8 inh HTS = lowers PAX8-driven luciferase in RMG-I cells; RMG-I TPO-luciferase reporter, SteadyGlo, 24 h; 360,000 tested, 1.2% active; inhibition, % at 12.6 µM;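 active = mean replicate inhibition at least 60% with every replicate also reaching 60%; inconclusive = only one of the two criteria is met; inactive = mean below 60% and not all replicates reaching 60%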;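 note: luciferase light reporting Pax8 driven TPO promoter activity; plate controls were median of neutral control wells for no effect and mitoxantrone controls for full effect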
# Shn3 3UTR inh = inhibitors of Schnurri-3 3'UTR reporter in osteoblasts; Clone20 osteoblast Shn3 3'UTR firefly luciferase, 24 h; AID 588674; 360,000 tested, 0.52% active; inhibition, % at 12.5 µM;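 active = mean inhibition of at least 75% with every replicate also reaching 75%; inconclusive = mean inhibition at least 75% but some replicate below; inactive = mean inhibition below 75%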;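 note: 0% = median of neutral control wells and 100% = pilot-screen positive control compound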
# LMP1 NFkB inh = Epstein-Barr LMP1 NF-kappaB reporter inhibition | LMP1-induced NF-kappaB luciferase reporter cells, luminescence | inhibition, % at 12.5 µM | 350,000 tested, 0.69% active; in the data active = inhibition above about 41%; inconclusive = no clear call, values can overlap the other calls;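 note: 0% = neutral control wells and 100% = reference inhibitor control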
# * hit, by the source's call; u = inconclusive; x = no result shown. Hits are enriched below; roughly 2.2% of the tested compounds scored in any of these assays.
SMILES,MITF TRPM1 inh,LGR2 inh,EWS-Fli inh,PAX8 inh HTS,Shn3 3UTR inh,LMP1 NFkB inh
O=C(C1CCN(S(=O)(=O)c2cccnc2)CC1)N1CCN(c2ccc(Cl)cc2)CC1,12,11,6,67*,72,26
O=C(COC(=O)c1ccccc1)NC1CCCC1,-8,-43,-15,0,-10,-8
c1ccc2c(NCC3CCCO3)nc(N3CCCCC3)nc2c1 (stereo unspecified),5,11,2,63*,4,-4
COc1ccc(S(=O)(=O)Nc2cccc(-c3ccc4nncn4n3)c2)cc1,24,9,64*,41,28,8
CCC(=O)N[C@H]1CC[C@H](CCn2cc(CN(C)C)nn2)O[C@H]1CO,x,5,6,-14,x,x
O=C(Nc1ccc(S(=O)(=O)N2CCN(Cc3ccccc3)CC2)cc1)c1cnccn1,19,x,x,x,82*,10
O=C(CC(F)(F)F)N1C[C@@H]2[C@H](c3ccccc31)[C@H](CO)N2C(=O)C1CCOCC1,x,-8,0,20,x,x
CCOC(=O)N1CCN(C(=O)c2cc(COc3ccc4ncccc4c3)on2)CC1,26,9,13,3,u,14
CCN(CC)c1ccc(/C=N/NC(=O)c2cccc(S(=O)(=O)N3CCOCC3)c2)c(O)c1,82*,27,26,u,89*,55*
COC(=O)C[C@H]1CC[C@@H]2[C@H](COC[C@@H](O)CN2S(=O)(=O)c2ccc(F)cc2)O1,x,1,-4,7,x,x
Cc1cc(C(=O)N/N=C/c2ccc([N+](=O)[O-])s2)c2ccccc2n1,60,9,33,21,-21,-10
C[C@@H]1CN([C@@H](C)CO)C(=O)c2cc(NC(=O)Nc3cccc4ccccc34)ccc2O[C@@H]1CN(C)CC1CCCCC1,x,-21,77*,x,x,x
COc1cccc(NC(=O)N2C[C@H](O)COC[C@H]3O[C@@H](CC(=O)NC4CCC4)CC[C@@H]32)c1,x,-4,2,-17,x,x
O=C(C[C@@H]1CC[C@@H]2[C@H](COC[C@H](O)CN2Cc2ccc3c(c2)OCO3)O1)Nc1ccc(-c2ccccc2)cc1,x,12,16,80*,x,x
COc1ccc(NC(=O)Cn2ncc(Cl)c(Cl)c2=O)cc1S(=O)(=O)N1CCOCC1,-5,-14,39,83*,19,-14
O=C(N/N=C/c1cc(Cl)ccc1O)c1ccncc1,62*,-18,16,66*,u,-2
C/C=C/c1ccc2c(c1)O[C@@H](CN(C)Cc1ccncc1)[C@H](C)CN([C@H](C)CO)S2(=O)=O,x,-38,14,x,x,x
C=C(C)COc1ccc(-c2n[nH]c(C)c2-c2ccc(OC)c(OC)c2)c(O)c1,23,-5,61*,27,16,4
CN(C)c1cc[n+](CC(=O)Nc2ccc(Oc3ccccc3)cc2)cc1,25,8,18,89*,-19,-1
COc1ccc(NC(=O)N[C@H]2CC[C@H](CCNS(=O)(=O)c3ccccc3F)O[C@@H]2CO)cc1,x,2,1,8,x,x
CC1=C(C(=O)OCc2ccc3c(c2)OCO3)C(c2ccc(Cl)cc2)NC(=O)N1 (stereo unspecified),55,39,36,x,12,81*
COc1cccc(S(=O)(=O)N(C)C[C@@H]2OCc3cnnn3CCCC(=O)N([C@H](C)CO)C[C@H]2C)c1,x,-3,4,6,8,0
CCCCCCCOC(=O)C[N+](C)(C)CCOC1CC2CCC1(C)C2(C)C (stereo unspecified),94*,23,67*,46,85*,11
O=C(C[C@H]1CC[C@H]2[C@@H](COC[C@@H](O)CN2Cc2ccc(F)cc2)O1)NCc1ccccc1Cl,x,15,4,79*,x,x
COC(=O)[C@@]1(C)[C@H]2C(=O)N(Cc3ccccc3)C(=O)[C@H]2[C@H]2CN=C(SCc3ccc(Cl)cc3)N21,1,-2,11,9,-3,70*
SMILES,MITF TRPM1 inh,LGR2 inh,EWS-Fli inh,PAX8 inh HTS,Shn3 3UTR inh,LMP1 NFkB inh
O=C(C[C@@H]1CC[C@@H](NC(=O)C2CCOCC2)[C@@H](CO)O1)Nc1ccc(-c2ccccc2)cc1,x,9,6,3,x,x
COC(=O)N/N=C/c1cccs1,-8,10,3,-14,14,-2
N#Cc1ccc(-c2ccc3c(c2)[C@H]2[C@H](CCN2C(=O)C2CCCC2)[C@H](CO)N3)cc1,x,x,-8,x,x,x
COCC(=O)N1CC(=O)N2[C@@H](CO)[C@@H](c3ccc(-c4cccnc4)cc3)[C@@H]2C1,x,6,-2,x,x,x
C/C(=N\NC(=O)c1ccccc1Cl)c1ccccn1,57,-14,-22,2,92*,14
Cc1ccc(S(=O)(=O)Nc2ccc(NC(=O)Nc3cccc(C(F)(F)F)c3)cc2)cc1,6,14,13,46,75,-6
Cc1noc(C)c1NC(=O)N(C)C[C@H]1Oc2cc(C#CCC3CCCC3)ccc2S(=O)(=O)N([C@@H](C)CO)C[C@@H]1C,x,11,1,66*,x,x
O=C(Nc1nc2ccc(C(=O)N3CCCCC3)cc2s1)C1CCCCC1,1,-11,54*,-26,-2,-21
Cc1[nH]c(=O)c(C(=O)/C=C/c2ccccc2F)c2c1CCCC2,84*,86*,36,x,6,81*
COc1ccc(S(=O)(=O)Nc2ccc3c(c2)C(=O)N([C@H](C)CO)C[C@@H](C)[C@H](CN(C)Cc2ccc(Cl)c(Cl)c2)OCCCC[C@@H](C)O3)cc1,x,-17,20,66*,x,x
C[C@@H]1CCCCO[C@@H](CN(C)C(=O)Nc2ccc(F)cc2)[C@@H](C)CN([C@H](C)CO)C(=O)c2cc(NC(=O)Nc3ccc(F)cc3)ccc2O1,x,11,1,-12,x,x
C[C@@H]1CCCCO[C@H](CN(C)Cc2ccc(Cl)c(Cl)c2)[C@@H](C)CN([C@@H](C)CO)C(=O)c2cc(NC(=O)Cc3ccccc3)ccc2O1,x,-9,-2,96*,x,x
O=C(Nc1nnc(N2CCCCCC2)s1)c1cc(-c2ccc(Br)cc2)on1,-18,x,-11,-18,-12,86*
COCCNC(=O)[C@H]1[C@H](CO)[C@H]2Cn3c(cccc3=O)[C@@H]1N2Cc1cc(F)ccc1F,x,-1,0,-9,x,x
Cc1cccc(N2CCN(C(=S)c3ccc4c(c3)OCO4)CC2)c1,1,-5,42,-10,7,11
COc1ccc2c(c1)CC/C(=C\Nc1ccc3c(c1)OCO3)C2=O,-78,-34,-99,x,-7,-43
COc1ccc2c3c([nH]c2c1)[C@@H](CO)N(C(=O)c1ccncc1)CC31CCN(C(=O)c2ccncc2)CC1,x,-6,-1,x,x,x
COCCNC(=O)C[C@H]1C[C@H]2c3cc(NS(=O)(=O)c4ccccc4)ccc3O[C@H]2[C@@H](CO)O1,x,-10,-4,1,x,x
Cc1cccc(-n2ncc3c(N(C)C4CCCCC4)ncnc32)c1,80*,88*,73*,47,76,37
CCCn1c2c(c(=N)c3c1CCC3)CCC2,10,10,21,19,10,-3
CC1CCN(S(=O)(=O)c2ccc3c(c2)C(=NO)c2cc(S(=O)(=O)N4CCC(C)CC4)ccc2-3)CC1,100*,x,x,x,95*,-166
O=C(C[n+]1cc(-c2ccc(Cl)c(Cl)c2)n2c1CCC2)N1c2ccccc2Sc2ccccc21,3,-4,x,40,6,0
